Of roughly 7,900 targets only a part is listed; those with a hit were picked by preference. About 0.6% of all pairs of compound and target were hits. Values without a mark were called inactive.

Sequence of UniProt Q9P0T7 (Q9P0T7 whole entry, looked up): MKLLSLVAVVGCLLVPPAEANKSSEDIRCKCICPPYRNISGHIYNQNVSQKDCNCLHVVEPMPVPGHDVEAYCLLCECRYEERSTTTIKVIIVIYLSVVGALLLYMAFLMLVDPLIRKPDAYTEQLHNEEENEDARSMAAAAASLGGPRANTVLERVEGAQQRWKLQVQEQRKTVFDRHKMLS
Sequence of UniProt O43156 (O43156 whole entry, looked up): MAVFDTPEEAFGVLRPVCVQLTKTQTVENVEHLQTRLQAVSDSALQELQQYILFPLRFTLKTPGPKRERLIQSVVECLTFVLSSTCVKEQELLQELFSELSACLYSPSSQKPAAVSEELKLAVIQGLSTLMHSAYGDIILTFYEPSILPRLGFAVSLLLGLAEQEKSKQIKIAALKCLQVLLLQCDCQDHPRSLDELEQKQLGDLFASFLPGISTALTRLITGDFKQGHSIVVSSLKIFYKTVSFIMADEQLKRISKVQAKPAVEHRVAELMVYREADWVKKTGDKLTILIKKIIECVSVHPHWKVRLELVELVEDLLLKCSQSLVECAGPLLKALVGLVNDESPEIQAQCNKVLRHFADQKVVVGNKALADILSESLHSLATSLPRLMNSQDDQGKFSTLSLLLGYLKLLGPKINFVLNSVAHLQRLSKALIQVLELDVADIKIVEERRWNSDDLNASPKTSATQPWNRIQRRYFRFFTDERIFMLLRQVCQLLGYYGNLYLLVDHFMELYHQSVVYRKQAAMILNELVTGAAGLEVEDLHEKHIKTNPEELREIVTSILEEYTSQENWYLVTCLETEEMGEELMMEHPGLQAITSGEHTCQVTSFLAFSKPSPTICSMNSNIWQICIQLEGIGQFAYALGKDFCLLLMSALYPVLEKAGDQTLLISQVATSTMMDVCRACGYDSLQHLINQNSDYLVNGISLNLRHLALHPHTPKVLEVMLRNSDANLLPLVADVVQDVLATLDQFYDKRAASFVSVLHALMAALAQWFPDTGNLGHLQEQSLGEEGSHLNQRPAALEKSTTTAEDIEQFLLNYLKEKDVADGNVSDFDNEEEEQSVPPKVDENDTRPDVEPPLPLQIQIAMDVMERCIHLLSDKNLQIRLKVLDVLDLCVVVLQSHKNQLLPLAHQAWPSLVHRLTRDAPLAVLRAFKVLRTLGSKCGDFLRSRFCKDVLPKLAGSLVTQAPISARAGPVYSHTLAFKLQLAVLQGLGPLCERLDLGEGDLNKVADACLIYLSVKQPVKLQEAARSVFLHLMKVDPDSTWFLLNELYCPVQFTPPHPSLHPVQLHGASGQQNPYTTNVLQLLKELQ
Sequence of UniProt Q15061 (Q15061 whole entry, looked up): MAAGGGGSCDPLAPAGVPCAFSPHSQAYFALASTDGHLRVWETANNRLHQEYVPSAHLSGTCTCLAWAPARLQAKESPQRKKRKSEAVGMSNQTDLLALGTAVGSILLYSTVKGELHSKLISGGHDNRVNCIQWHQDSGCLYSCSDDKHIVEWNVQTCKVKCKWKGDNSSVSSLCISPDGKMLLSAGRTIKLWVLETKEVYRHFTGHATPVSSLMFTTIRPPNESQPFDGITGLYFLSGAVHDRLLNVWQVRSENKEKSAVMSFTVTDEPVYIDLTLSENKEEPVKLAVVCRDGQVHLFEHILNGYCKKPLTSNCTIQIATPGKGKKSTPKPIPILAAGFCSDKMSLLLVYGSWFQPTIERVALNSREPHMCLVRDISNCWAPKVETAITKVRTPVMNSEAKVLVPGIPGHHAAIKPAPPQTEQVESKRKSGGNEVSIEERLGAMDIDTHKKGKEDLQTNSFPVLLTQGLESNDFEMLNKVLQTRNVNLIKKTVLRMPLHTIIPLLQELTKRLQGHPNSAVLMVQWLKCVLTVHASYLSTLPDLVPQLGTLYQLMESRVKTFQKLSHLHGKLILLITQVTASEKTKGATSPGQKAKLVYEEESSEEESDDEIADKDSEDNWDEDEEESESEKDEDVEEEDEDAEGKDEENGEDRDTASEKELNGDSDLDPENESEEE
Sequence of UniProt Q8N1B4 (Q8N1B4 whole entry, looked up): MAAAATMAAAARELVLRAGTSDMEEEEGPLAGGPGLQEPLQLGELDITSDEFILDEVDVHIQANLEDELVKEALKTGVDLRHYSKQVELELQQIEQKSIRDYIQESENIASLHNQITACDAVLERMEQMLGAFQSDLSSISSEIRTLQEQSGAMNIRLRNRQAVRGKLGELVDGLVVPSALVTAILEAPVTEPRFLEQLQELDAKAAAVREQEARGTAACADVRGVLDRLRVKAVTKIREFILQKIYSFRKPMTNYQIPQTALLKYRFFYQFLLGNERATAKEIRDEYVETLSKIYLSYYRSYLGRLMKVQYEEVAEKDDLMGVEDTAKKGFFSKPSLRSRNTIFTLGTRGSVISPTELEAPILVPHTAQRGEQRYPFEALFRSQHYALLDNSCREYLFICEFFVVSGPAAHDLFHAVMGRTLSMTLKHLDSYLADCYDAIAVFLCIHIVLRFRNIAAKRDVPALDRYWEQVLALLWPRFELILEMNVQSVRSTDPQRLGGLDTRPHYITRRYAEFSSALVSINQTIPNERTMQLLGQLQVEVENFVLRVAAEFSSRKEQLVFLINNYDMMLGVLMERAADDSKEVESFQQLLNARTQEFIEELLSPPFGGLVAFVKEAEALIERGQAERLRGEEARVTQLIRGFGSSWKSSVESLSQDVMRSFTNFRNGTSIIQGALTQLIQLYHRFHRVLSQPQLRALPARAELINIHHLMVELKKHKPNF
Sequence of UniProt P12956 (P12956 whole entry, looked up): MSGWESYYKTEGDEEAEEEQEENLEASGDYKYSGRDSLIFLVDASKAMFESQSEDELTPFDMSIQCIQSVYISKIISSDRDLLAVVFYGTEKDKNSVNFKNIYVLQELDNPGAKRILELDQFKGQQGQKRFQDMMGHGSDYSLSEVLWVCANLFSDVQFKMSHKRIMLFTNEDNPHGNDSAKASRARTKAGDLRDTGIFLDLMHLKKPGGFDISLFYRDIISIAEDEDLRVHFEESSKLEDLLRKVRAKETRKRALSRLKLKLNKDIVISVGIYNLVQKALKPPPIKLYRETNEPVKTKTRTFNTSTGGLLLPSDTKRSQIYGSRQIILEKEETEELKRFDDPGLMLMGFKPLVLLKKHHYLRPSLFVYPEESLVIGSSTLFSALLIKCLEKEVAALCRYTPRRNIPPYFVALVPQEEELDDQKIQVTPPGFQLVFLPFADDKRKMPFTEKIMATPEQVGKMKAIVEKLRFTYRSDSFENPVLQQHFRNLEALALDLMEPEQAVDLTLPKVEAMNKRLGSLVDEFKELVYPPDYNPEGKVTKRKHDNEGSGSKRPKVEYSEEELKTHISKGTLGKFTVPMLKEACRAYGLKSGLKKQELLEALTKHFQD
Sequence of UniProt Q5T3F8 (Q5T3F8 whole entry, looked up): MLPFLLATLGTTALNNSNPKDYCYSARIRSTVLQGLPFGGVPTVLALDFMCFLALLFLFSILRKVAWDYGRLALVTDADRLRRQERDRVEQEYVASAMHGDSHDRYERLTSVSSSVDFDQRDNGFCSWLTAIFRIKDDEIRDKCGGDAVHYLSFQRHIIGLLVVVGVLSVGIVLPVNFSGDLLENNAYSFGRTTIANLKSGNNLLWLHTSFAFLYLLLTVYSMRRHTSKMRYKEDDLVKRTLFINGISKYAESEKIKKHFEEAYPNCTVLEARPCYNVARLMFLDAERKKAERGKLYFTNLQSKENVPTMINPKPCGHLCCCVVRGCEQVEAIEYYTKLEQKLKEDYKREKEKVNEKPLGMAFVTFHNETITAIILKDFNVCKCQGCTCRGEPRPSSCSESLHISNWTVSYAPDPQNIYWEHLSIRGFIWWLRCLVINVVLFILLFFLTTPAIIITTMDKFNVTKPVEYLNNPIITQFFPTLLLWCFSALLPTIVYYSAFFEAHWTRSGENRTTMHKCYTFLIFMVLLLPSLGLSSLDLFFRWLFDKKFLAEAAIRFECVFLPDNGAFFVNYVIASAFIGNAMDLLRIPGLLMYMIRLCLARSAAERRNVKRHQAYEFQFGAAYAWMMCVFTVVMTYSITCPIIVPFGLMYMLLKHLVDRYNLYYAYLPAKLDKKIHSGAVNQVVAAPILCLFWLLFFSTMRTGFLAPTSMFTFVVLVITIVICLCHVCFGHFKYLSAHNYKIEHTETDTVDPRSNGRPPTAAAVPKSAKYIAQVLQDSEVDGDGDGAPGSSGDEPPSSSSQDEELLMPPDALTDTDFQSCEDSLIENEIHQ
Sequence of UniProt A6NIH7 (A6NIH7 whole entry, looked up): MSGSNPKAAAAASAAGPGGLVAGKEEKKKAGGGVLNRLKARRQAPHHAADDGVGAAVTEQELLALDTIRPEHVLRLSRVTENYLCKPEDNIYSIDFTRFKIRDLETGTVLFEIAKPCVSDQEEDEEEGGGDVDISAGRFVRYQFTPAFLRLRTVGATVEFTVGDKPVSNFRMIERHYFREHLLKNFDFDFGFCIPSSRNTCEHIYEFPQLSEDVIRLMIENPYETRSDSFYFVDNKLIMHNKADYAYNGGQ
Sequence of UniProt O95857 (O95857 whole entry, looked up): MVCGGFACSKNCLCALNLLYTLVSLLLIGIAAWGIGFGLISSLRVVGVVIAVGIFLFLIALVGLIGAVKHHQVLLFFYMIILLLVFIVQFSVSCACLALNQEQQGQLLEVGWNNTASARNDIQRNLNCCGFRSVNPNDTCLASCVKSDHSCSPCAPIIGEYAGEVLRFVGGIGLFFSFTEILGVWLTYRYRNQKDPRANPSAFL
Sequence of UniProt Q9NP79 (Q9NP79 whole entry, looked up): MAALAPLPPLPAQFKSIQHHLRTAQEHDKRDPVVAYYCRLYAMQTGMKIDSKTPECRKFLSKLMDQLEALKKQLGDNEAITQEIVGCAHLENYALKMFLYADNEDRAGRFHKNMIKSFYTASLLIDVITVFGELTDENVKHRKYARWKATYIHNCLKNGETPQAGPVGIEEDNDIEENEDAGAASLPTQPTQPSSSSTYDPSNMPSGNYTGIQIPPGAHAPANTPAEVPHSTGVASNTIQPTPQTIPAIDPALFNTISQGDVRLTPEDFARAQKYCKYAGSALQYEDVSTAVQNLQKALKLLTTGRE

Compound in this test: c1ccc([C@@H]2C[C@H]2NC2CCNCC2)cc1
The experiment in a line: log2 fold change, soluble protein after heating vs DMSO (PISA); higher = thermal stabilisation; K562 cells, 10 uM, 30 min; active = over 0.2 and 3.5 SD of the protein, either way, in both replicates (recomputed). An outline of the steps:
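Soluble protein was defined as the supernatant after 21,000xg for 90 min. It came from K562 cells at 2×10^6 cells/mL given 10 μM compound for 30 min, heated in aliquots for 3 min across 48°C-58°C, pooled, and extracted in PBS with 0.5% NP-40 at 4°C, and was quantified by TMTpro 16plex LC-MS/MS with equalised channel sums. Thermal stability against control samples, from duplicates, is reported as log2 fold change.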
For VPS33B (UniProt Q9H267), the log2 fold change is -0.064.
USP24 (UniProt Q9UPU5): the log2 fold change is -0.033.
Take UBIAD1 (UniProt Q9Y5Z9): the log2 fold change is 0.093.
For TMEM9B (UniProt Q9NQ34), the log2 fold change is -0.011.
For TRIM4 (UniProt Q9C037) the value was -0.038.
For WDR75 (UniProt Q8IWA0) the value was -0.089; for TTI1 (UniProt O43156), -0.085.
VTA1 (UniProt Q9NP79): the log2 fold change is -0.025.
For VPS51 (UniProt Q9UID3), the log2 fold change is -0.044.
On to TRAPPC11 (UniProt Q7Z392), for which the log2 fold change was 0.027.
UBE2S (UniProt Q16763): the log2 fold change was 0.013.
With UCHL5 (UniProt Q9Y5K5), the log2 fold change was 0.004.
Consider WDR43 (UniProt Q15061), for which the log2 fold change is 0.001.
For TMEM63B (UniProt Q5T3F8) the value was -0.04.
For UBXN10 (UniProt Q96LJ8), the log2 fold change was 0.063.
For UHRF1BP1L (UniProt A0JNW5) the value was -0.018.
For WDCP (UniProt Q9H6R7) the value was 0.145; for UNC119B (UniProt A6NIH7), -0.009.
Consider XRCC6 (UniProt P12956), for which the log2 fold change is -0.003.
With XPO5 (UniProt Q9HAV4), the log2 fold change is -0.01.
With UBAP2L isoform 5 (UniProt Q14157), the log2 fold change was 0.017.
For TMEM70 (UniProt Q9BUB7), the log2 fold change was -0.002.
For WASHC2A (UniProt Q641Q2) the value was 0.033; for TSPAN13 (UniProt O95857), 0.018.
For WASHC3 (UniProt Q9Y3C0) the value was 0.028.
TMEM9 (UniProt Q9P0T7): the log2 fold change was -0.079.
For TMEM219 (UniProt Q86XT9) the value was -0.162.
For TRMT10A (UniProt Q8TBZ6) the value was -0.055; for WDR41 (UniProt Q9HAD4), 0.055; for USP48 isoform 8 (UniProt Q86UV5), 0.119.
For TMEM208 (UniProt Q9BTX3) the value was 0.031; for XRCC5 (UniProt P13010), -0.003; for WASHC2C, A0A096LPC5, 0.001.
Turning to VPS52 (UniProt Q8N1B4), the log2 fold change is -0.028.
For WDR18 (UniProt Q9BV38) the value was 0.019.
For VRK1 (UniProt Q99986) the value was -0.136.

Source of the values: the supplement of paper PMC10849652.
